# In PubChem BioAssay (NCATS):
# “And” between values parts separate entries of the source, which are not always exact repeats. Equal values may be shown once. Results filed as inconclusive are left out. Some compounds were tested as several samples or in several runs, with calls that do not always agree. The source made the active and inactive calls. Calls follow the shape of the dose curve; as a rule, active = well fitted curve in the direction sought with a large enough effect; inconclusive = small, poorly fitted or top-dose-only effect, or another doubt; inactive = no such curve, though single readings can be large; an effect the other way counts as inactive or inconclusive.
# Experiments:
# [1] = target: Cytochrome P450 3A4 (Homo sapiens) (UniProt P08684); assay: qHTS Assay for Inhibitors and Substrates of Cytochrome P450 3A4 (AID 884); also: potency is read from the fitted curve at half-maximal effect; nearly all actives have a fitted effect of over 50% in size
# Chain of Cytochrome P450 3A4 (Homo sapiens) (P08684 whole entry, looked up): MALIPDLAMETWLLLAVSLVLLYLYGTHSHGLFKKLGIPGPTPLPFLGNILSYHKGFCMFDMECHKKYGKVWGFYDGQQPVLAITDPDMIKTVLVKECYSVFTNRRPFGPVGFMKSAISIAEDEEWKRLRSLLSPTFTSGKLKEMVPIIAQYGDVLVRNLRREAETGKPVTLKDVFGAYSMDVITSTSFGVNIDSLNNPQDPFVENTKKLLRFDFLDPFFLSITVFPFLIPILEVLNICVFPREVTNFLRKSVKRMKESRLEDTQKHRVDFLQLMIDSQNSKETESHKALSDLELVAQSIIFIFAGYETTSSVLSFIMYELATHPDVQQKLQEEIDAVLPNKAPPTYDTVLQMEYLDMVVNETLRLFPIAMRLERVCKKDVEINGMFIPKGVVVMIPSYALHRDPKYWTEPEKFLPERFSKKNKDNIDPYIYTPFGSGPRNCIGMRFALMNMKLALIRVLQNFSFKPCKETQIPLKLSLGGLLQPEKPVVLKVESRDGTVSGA
# Method in brief: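 Luminescent readout of luciferin produced by CYP3A4 (20 nM) dealkylation of Luciferin-PPXE, 25 uM (its KM). NADPH-driven reaction ran 60 min at RT after 10 min compound preincubation; data scaled to 57 uM ketoconazole as 100% inhibition.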
# [2] = target: Cytochrome P450 3A4 (Homo sapiens) (UniProt P08684); assay: qHTS Assay for Activators of Cytochrome P450 3A4 (AID 885); also: nearly all actives have a fitted effect of over 65% in size
# Method in brief: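 CYP3A4 activity: Luciferin-PPXE O-dealkylation, 25uM substrate, 200mM KPO4, RT throughout. Read-out is luciferase luminescence; higher values reflect activation.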
# [3] = target: Cytochrome P450 2D6 (Homo sapiens) (UniProt P10635); assay: qHTS Assay for Inhibitors and Substrates of Cytochrome P450 2D6 (AID 891); also: nearly all actives have a fitted effect of over 60% in size; also: potency is read from the fitted curve at half-maximal effect
# Chain of Cytochrome P450 2D6 (Homo sapiens) (P10635 whole entry, looked up): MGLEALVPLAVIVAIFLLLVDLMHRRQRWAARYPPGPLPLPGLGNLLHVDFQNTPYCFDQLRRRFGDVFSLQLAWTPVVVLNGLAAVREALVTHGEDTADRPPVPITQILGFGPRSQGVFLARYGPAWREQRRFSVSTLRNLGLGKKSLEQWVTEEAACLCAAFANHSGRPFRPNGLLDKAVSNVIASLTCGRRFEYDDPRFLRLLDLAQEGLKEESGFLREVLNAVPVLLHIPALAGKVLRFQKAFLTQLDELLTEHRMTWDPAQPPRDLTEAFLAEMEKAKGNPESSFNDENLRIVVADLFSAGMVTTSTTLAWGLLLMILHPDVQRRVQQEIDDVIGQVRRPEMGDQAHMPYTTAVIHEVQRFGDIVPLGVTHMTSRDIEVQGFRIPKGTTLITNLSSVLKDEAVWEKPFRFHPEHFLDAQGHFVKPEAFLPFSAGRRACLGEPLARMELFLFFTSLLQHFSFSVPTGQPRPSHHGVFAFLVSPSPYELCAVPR
# Method in brief: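 Luminescent read-out of luciferin formed by 5 nM human CYP2D6 demethylating 30 uM Luciferin-ME EGE (Km level) over 60 min at room temperature after NADPH regeneration addition. Data normalized to full inhibition by 1.43 uM quinidine.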
# [4] = target: Cytochrome P450 2C19 (Homo sapiens) (UniProt P33261); assay: qHTS Assay for Inhibitors and Substrates of Cytochrome P450 2C19 (AID 899); also: nearly all actives have a fitted effect of over 60% in size; also: potency is read from the fitted curve at half-maximal effect
# Chain of Cytochrome P450 2C19 (Homo sapiens) (P33261 whole entry, looked up): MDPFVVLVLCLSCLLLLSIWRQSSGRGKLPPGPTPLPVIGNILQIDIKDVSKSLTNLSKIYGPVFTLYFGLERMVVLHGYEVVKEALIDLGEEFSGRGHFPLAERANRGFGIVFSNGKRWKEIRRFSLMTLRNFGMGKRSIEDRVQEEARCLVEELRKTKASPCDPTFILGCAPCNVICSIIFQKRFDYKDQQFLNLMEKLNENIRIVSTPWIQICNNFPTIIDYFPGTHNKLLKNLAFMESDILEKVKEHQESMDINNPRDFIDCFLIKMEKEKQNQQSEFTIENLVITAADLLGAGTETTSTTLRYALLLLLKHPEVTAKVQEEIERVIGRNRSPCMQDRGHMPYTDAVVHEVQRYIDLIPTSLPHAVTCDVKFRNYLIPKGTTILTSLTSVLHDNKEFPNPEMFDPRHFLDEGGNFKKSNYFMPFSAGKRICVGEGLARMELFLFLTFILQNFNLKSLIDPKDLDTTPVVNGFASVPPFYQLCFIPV
# Method in brief: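 5 nM human CYP2C19 with 10uM Luciferin-H EGE (at KM) in 50mM KPO4, compound preincubated 10 min at 37C, then NADPH regeneration for 60 min at 37C. Luciferin read by luminescence after detection reagent; normalized to 57uM ketoconazole as full inhibition.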
Structure (SMILES),Potency [1],"activity change, positive = activation [2]",Potency [3],Potency [4],Potency [2]
CC(=O)OC[C@@H]1O[C@@H](O/N=C2/C[C@@H](O)[C@@H](O)[C@@H]3[C@@H]4C(=O)N(Cc5ccc6c(c5)OCO6)C(=O)[C@H]4CC[C@H]23)[C@H](OC(C)=O)[C@H](OC(C)=O)[C@@H]1OC(C)=O,5.01 µM (active),-74.2% [at 11.4 µM] (inactive),3.16 µM (active),,
COc1ccc(O[C@H]2C=C[C@@H](c3ccccc3)O[C@@H]2CO/N=C(\C)CCN2CCCc3nc(C)c(C)cc32)cc1,3.16 µM (active),-63.6% [at 11.4 µM] (inactive),3.16 µM (active),398 nM (active),
CCCCC#CC1C=CC(Oc2cc(OC)c(OC)c(OC)c2)C(COC(=O)OCC)O1 (stereo not drawn),2.51 µM (active),-83.6% [at 11.4 µM] (inactive),inactive,inactive,
CO[C@H]1COC(=O)C/C=C\[C@H](C)[C@@H](NS(=O)(=O)c2ccc(C)cc2)COC(=O)C/C=C\[C@@H]1C,3.16 µM (active),-67.8% [at 11.4 µM] (inactive) and -95.2% [at 11.4 µM] (inactive),inactive,,
CC(C)(C)c1ccc(OC2C(O)COC2/C=C/C#Cc2ccccc2)cc1 (stereo not drawn),3.16 µM (active) and 3.98 µM (active),-77.1% [at 11.4 µM] (inactive) and -67.5% [at 11.4 µM] (inactive),inactive,3.16 µM (active) and inactive,
CC(=O)OCC1OC(C#Cc2ccc(C)cc2C)C=CC1OC(C)=O (stereo not drawn),3.16 µM (active),-83.4% [at 11.4 µM] (inactive),3.98 µM (active),,
COc1ccc(/C=C/C2=CC3(C)CC2(C)C(c2ccc(OC)cc2)CC3=O)cc1 (stereo not drawn),5.01 µM (active),-60.7% [at 11.4 µM] (inactive),inactive,,
COC(=O)C/C=C\[C@@H](C)[C@@H](/C=N\OC[C@@H](O)COCc1ccco1)NS(=O)(=O)c1ccc(C)cc1,3.16 µM (active),-107% [at 11.4 µM] (inactive),inactive,,
CCC1=C(OC(=O)N(CC)CC)N2C(=O)OC(=NCCc3c[nH]c4ccccc34)[C@]2(Cc2ccccc2)[C@H]2C1=CC[C@H]1C(=O)N(CC(=O)OC)C(=O)[C@H]12,2.51 µM (active),,,,inactive
OCC1OC(c2ccc3c(c2)OCO3)C=CC1Oc1cc(Cl)cc(Cl)c1 (stereo not drawn),0.316 µM (active),-90.6% [at 11.4 µM] (inactive),3.16 µM (active),79.4 nM (active),
Cc1ccc(/C=C/C2=CC3(C)CC2(C)C(c2ccc(C)cc2)CC3=O)cc1 (stereo not drawn),3.98 µM (active),-95.3% [at 11.4 µM] (inactive),inactive,,
COCC#Cc1ccc(C2C(C)CCC3C(=O)N4C(CCC(C)C4c4ccc(C#CCOC)cc4)C(=O)N32)cc1 (stereo not drawn),1.26 µM (active),-65.6% [at 11.4 µM] (inactive),inactive,,
C=CCOC(=O)C(C(C)=O)C(NC(=O)OC)c1cccc(F)c1 (stereo not drawn),0.0794 µM (active),-72.4% [at 11.4 µM] (inactive),inactive,100 nM (active),
COc1ccc(C#CC2C=CC(Oc3cc(C)cc(C)c3)C(CO)O2)cc1 (stereo not drawn),1.58 µM (active),-94.5% [at 11.4 µM] (inactive),3.98 µM (active),63.1 nM (active),
C=C(C)C(O)/C=C/c1ccc(OC)cc1 (stereo not drawn),5.01 µM (active),-85.8% [at 11.4 µM] (inactive),inactive,,
C=CCOC(=O)C(C(C)=O)C(NC(=O)OC)c1cccc(C)c1 (stereo not drawn),2.51 µM (active),-86.6% [at 11.4 µM] (inactive),inactive,794 nM (active),
CO[C@H]1COC(=O)[C@@H](Cc2ccccc2)NC(=O)[C@@H](C)COC(=O)CCC[C@@H]1C,3.16 µM (active),-63.9% [at 11.4 µM] (inactive),inactive,,
CO[C@H]1COC(=O)C/C=C\[C@H](C)[C@@H](OC)COC(=O)[C@H](Cc2ccccc2)NC(=O)C/C=C\[C@@H]1C,3.16 µM (active),-62.1% [at 11.4 µM] (inactive),,,
C/C(CCC(=O)OC[C@@H]1O[C@H](C#Cc2ccccc2)C=C[C@@H]1Oc1ccc(C)cc1)=N/O[C@@H](C)CN1CCCc2nc(C)c(C)cc21,3.98 µM (active),-95.5% [at 11.4 µM] (inactive),3.16 µM (active),3160 nM (active),
